The record followed here is PubChem BioAssay (NCI).

“And” between values parts separate entries of the source, which are not always exact repeats. Identical values can stand only once. The panel holds about 83,000 compounds, 20% with a hit somewhere; the sample as a whole holds those more often.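 The test compound was applied at a single concentration to cells in 96-well plates for 48 hours, and percent growth was recorded.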 Values without a mark were called inactive. The source made the active and inactive calls. How the source made its calls: active means growth percent below 10; inactive means the rest.

For the first assay, the system named is SNB-19 CNS. Put plainly: NCI-60 one-dose screen, 48 h (100 = growth as untreated, 0 = no growth, -100 = all killed). Conditions: 10 µM.
With `O=C1C=Cc2ccccc2C1=O`, the growth was 72.7%.

Consider `COC1CC2C=C(C)/C=C/C=C/C(=O)NC(c3ccccc3)C/C=C/CCC(O)CC(=O)C2=C1O` (centres undefined), for which the growth was -27.1% (active).

Take `Cc1ccc(NC(=O)CBr)cc1`: the growth was 96.8%.

Regarding `Cc1ccc(C(=O)C2C(c3ccccc3)N2C2CCCCC2)cc1` (centres undefined), the growth was 105% and 94%.

Regarding `COc1cc(/C=C/[N+](=O)[O-])cc(OC)c1OC`, the growth was 56.5%.

In the case of `O=C(CBr)Nc1ccc(Cl)cc1`, the growth was 88.8%.

Regarding `CC(C)c1cc([N+](=O)[O-])cc([N+](=O)[O-])c1O`, the growth was 107%.

On to `COc1ccccc1/C=C/[N+](=O)[O-]`, for which the growth was 86.9%.

As to `O=C(CCl)Nc1ccc(Cl)cc1`, the growth was 79.1%.

With `Cc1cc(C)c(C[N+](C)(C)C)c(C)c1C`, the growth is 16.1%.

Take `C[C@]12CC[C@H]3[C@@H](CCC4=CC(=O)CC[C@@H]43)[C@@H]1CC[C@@H]2OC(=O)N(CCCl)N=O`: the growth was 34.5%.

On to `NNc1ccccc1`, for which the growth is 96.7%.

On to `COc1ccc(/C=C(\C)[N+](=O)[O-])cc1OC`, for which the growth is 99.8%.

On to `C[CH2][Hg][S]c1ccccc1C(=O)O`, for which the growth was 50.6%.

As for `NC(=O)c1cc([N+](=O)[O-])c(Cl)c([N+](=O)[O-])c1Cl`, the growth is 74%.

Consider `O=S(=O)(F)c1ccc(Cl)cc1`, for which the growth is 101%.

As to `O=[N+]([O-])/C=C/c1ccc(Cl)cc1[N+](=O)[O-]`, the growth was 71.8%.

`COc1cc([N+](=O)[O-])c2ncccc2c1[N+](=O)[O-]`: the growth is 96%.

For `Oc1c(I)cc(I)cc1I`, the growth is 96.3%.

Turning to `O=[N+]([O-])/C=C\c1ccc2c(c1)OCO2`, the growth is 102%.

In the case of `O=[N+]([O-])c1ccc(Br)c([N+](=O)[O-])c1`, the growth was 101%.

As for `O=[N+]([O-])c1ccc(N(CCO)CCO)c2c1no[n+]2[O-]`, the growth was -17.9% (active).

As to `COc1cc(/C=C/[N+](=O)[O-])cc(Br)c1OC`, the growth is 49%.

`COc1cc(/C=C\[N+](=O)[O-])ccc1O`: the growth is 82.6% and 81.2%.

With `Cc1cc(C(C)(C)c2ccc(O)c(C)c2)ccc1O`, the growth was 100%.

On to `COC12c3c(C)cc(O)c4c(=O)occ(c34)C(=O)C1C13COC(=O)c4c(O)cc(C)c(c41)C(=O)C2C3OC(C)=O` (centres undefined), for which the growth was 97.6%.

For a further assay, the system named is U251 CNS. Described as above. Conditions: 10 µM.
For the molecule `O=C1C=Cc2ccccc2C1=O`, the growth was 74.2%.

For `Cc1ccc(C(=O)C2C(c3ccccc3)N2C2CCCCC2)cc1` (centres undefined), the growth is 106% and 93.1%.

Turning to `COc1cc(/C=C/[N+](=O)[O-])cc(OC)c1OC`, the growth is 18.4%.

In the case of `O=C(CBr)Nc1ccc(Cl)cc1`, the growth is 86.8%.

Consider `CC(C)c1cc([N+](=O)[O-])cc([N+](=O)[O-])c1O`, for which the growth is 103%.

As for `COc1ccccc1/C=C/[N+](=O)[O-]`, the growth was 50.3%.

With `O=C(CCl)Nc1ccc(Cl)cc1`, the growth is 0.303% (active).

Take `Cc1cc(C)c(C[N+](C)(C)C)c(C)c1C`: the growth was 1.76% (active).

As for `C[C@]12CC[C@H]3[C@@H](CCC4=CC(=O)CC[C@@H]43)[C@@H]1CC[C@@H]2OC(=O)N(CCCl)N=O`, the growth was 30.6%.

With `NNc1ccccc1`, the growth is 103%.

Turning to `C[CH2][Hg][S]c1ccccc1C(=O)O`, the growth is -6.81% (active).

As to `NC(=O)c1cc([N+](=O)[O-])c(Cl)c([N+](=O)[O-])c1Cl`, the growth was -81.5% (active).

Turning to `O=S(=O)(F)c1ccc(Cl)cc1`, the growth was 109%.

Turning to `O=[N+]([O-])/C=C/c1ccc(Cl)cc1[N+](=O)[O-]`, the growth is -39.8% (active).

As to `COc1cc([N+](=O)[O-])c2ncccc2c1[N+](=O)[O-]`, the growth is 41.9%.

For the molecule `Oc1c(I)cc(I)cc1I`, the growth was 106%.

Consider `O=[N+]([O-])/C=C\c1ccc2c(c1)OCO2`, for which the growth is 71.1%.

For `O=[N+]([O-])c1ccc(Br)c([N+](=O)[O-])c1`, the growth was 99.1%.

For `O=[N+]([O-])c1ccc(N(CCO)CCO)c2c1no[n+]2[O-]`, the growth was -69.2% (active).

As for `COc1cc(/C=C/[N+](=O)[O-])cc(Br)c1OC`, the growth was -21.2% (active).

`COc1cc(/C=C\[N+](=O)[O-])ccc1O`: the growth was 50.1% and 64.1%.

Turning to `Cc1cc(C(C)(C)c2ccc(O)c(C)c2)ccc1O`, the growth is 86.6%.

For `COC12c3c(C)cc(O)c4c(=O)occ(c34)C(=O)C1C13COC(=O)c4c(O)cc(C)c(c41)C(=O)C2C3OC(C)=O` (centres undefined), the growth was 102%.

Another assay has as its system PC-3 prostate. Described as above. Conditions: 10 µM.
Consider `O=C1C=Cc2ccccc2C1=O`, for which the growth was 72.9%.

With `COC1CC2C=C(C)/C=C/C=C/C(=O)NC(c3ccccc3)C/C=C/CCC(O)CC(=O)C2=C1O` (centres undefined), the growth was -91.1% (active).

Take `Cc1ccc(NC(=O)CBr)cc1`: the growth was 96.4%.

Regarding `Cc1ccc(C(=O)C2C(c3ccccc3)N2C2CCCCC2)cc1` (centres undefined), the growth is 98% and 83%.

Take `COc1cc(/C=C/[N+](=O)[O-])cc(OC)c1OC`: the growth was 6.51% (active).

Turning to `O=C(CBr)Nc1ccc(Cl)cc1`, the growth is 93.3%.

As to `CC(C)c1cc([N+](=O)[O-])cc([N+](=O)[O-])c1O`, the growth is 81.4%.

In the case of `COc1ccccc1/C=C/[N+](=O)[O-]`, the growth is 64.1%.

For `O=C(CCl)Nc1ccc(Cl)cc1`, the growth is 62.9%.

As to `Cc1cc(C)c(C[N+](C)(C)C)c(C)c1C`, the growth was 14.3%.

In the case of `C[C@]12CC[C@H]3[C@@H](CCC4=CC(=O)CC[C@@H]43)[C@@H]1CC[C@@H]2OC(=O)N(CCCl)N=O`, the growth was 43.1%.

As for `COc1ccc(/C=C(\C)[N+](=O)[O-])cc1OC`, the growth is 51%.

With `C[CH2][Hg][S]c1ccccc1C(=O)O`, the growth was 55.8%.

Consider `NC(=O)c1cc([N+](=O)[O-])c(Cl)c([N+](=O)[O-])c1Cl`, for which the growth was 46.7%.

In the case of `O=S(=O)(F)c1ccc(Cl)cc1`, the growth was 91.4%.

On to `O=[N+]([O-])/C=C/c1ccc(Cl)cc1[N+](=O)[O-]`, for which the growth is 46.4%.

On to `COc1cc([N+](=O)[O-])c2ncccc2c1[N+](=O)[O-]`, for which the growth was 66.4%.

`Oc1c(I)cc(I)cc1I`: the growth is 93.1%.

With `O=[N+]([O-])/C=C\c1ccc2c(c1)OCO2`, the growth is 83%.

Take `O=[N+]([O-])c1ccc(Br)c([N+](=O)[O-])c1`: the growth is 91.8%.

As to `O=[N+]([O-])c1ccc(N(CCO)CCO)c2c1no[n+]2[O-]`, the growth was -5.95% (active).

For the molecule `COc1cc(/C=C/[N+](=O)[O-])cc(Br)c1OC`, the growth was 31.1%.

`COc1cc(/C=C\[N+](=O)[O-])ccc1O`: the growth is 97.6% and 90.3%.

For `Cc1cc(C(C)(C)c2ccc(O)c(C)c2)ccc1O`, the growth was 123%.

As for `COC12c3c(C)cc(O)c4c(=O)occ(c34)C(=O)C1C13COC(=O)c4c(O)cc(C)c(c41)C(=O)C2C3OC(C)=O` (centres undefined), the growth is 80.2%.
